Rows were chosen to be rich in hits. Some 9.4% of all compounds tested hit in one or more screens of this group.
Rab9 promoter act: qHTS Assay for Rab9 Promoter Activators; actives 2.8% (n = 320,000); Huh7 Rab9 promoter-luciferase reporter, luminescence, 24 h; Potency, µM (series often up to 9.22 µM), for the others: top-dose activation, negative = inhibition, actives largely listed as activators; further: % of control where 0% means no effect; nearly all actives have a fitted effect of over 60% in size
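Rab9 promoter-driven luciferase in stably transfected Huh7 cells; 1500 cells/well rested 2 h, exposed to compound in DMSO for 24 h at 37 °C, 5% CO2. Luminescence read 10 min after adding luciferase reagent at ambient temperature.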
ELG1 genotoxic: qHTS screen for small molecules that induce genotoxicity in human embryonic kidney (HEK293T) cells expressing luciferase-tagged ELG1 | HEK293T ELG1-luciferase reporter, luminescence, 16 h | Potency, µM (series often up to 46 µM), inactives show at the highest dose activity change, positive = activation, actives largely listed as activators | actives 1.3% (n = 330,000); further: % of control where 0% means no effect; nearly all actives have a fitted effect of over 60% in size
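Step 1: seed 2,000 HEK293T ELG1-luciferase cells per well. Step 2: add compound or DMSO, incubate 16 hr at 37 °C. Step 3: ONE-Glo, 30 min at room temperature, read luminescence.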
FLuc modulator: qHTS profiling assay for firefly luciferase inhibitor/activator using purifed enzyme and Km concentrations of substrates (counterscreen for miR-21 project). Luciferin 4-monooxygenase (Photinus pyralis), P08659. purified FLuc, Km substrates, luminescence inhibition. Potency, µM (doses to about 57.5 µM), inactives show at the highest dose activity change, negative = inhibition, hits mostly inhibitors. actives 6.9% (n = 360,000). AID 588342, 2011;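 further: plate controls were vehicle for no effect and reference inhibitor for full effect; nearly all actives have a fitted effect of over 55% in size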
Target sequence (P08659 whole entry, looked up): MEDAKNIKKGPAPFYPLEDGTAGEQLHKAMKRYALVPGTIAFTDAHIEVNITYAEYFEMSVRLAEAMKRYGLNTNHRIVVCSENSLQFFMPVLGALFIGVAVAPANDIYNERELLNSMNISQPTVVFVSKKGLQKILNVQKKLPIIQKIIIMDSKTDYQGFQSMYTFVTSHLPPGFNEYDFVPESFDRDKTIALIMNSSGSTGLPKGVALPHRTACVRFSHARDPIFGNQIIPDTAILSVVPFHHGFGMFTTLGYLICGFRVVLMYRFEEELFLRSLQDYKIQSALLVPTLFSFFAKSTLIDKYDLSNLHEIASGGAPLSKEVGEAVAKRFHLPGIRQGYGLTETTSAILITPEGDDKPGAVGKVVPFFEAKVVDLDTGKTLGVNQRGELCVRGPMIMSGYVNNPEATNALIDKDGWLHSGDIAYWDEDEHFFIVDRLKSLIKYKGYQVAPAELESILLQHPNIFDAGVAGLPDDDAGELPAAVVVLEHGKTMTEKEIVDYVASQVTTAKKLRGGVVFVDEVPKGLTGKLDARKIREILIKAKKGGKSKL
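Biochemical qHTS of compounds, final roughly 60 µM downward over six points, against 10 nM purified firefly luciferase using Km concentrations of substrates (10 uM D-luciferin, 10 uM ATP) in Tris acetate pH 7.5 buffer; luminescence output.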
NPC1 prom act: qHTS Assay for NPC1 Promoter Activators | Huh7 NPC1 promoter luciferase reporter, 24 h | Potency, µM (highest dose often 9.22 µM), for the others: at the highest dose activation, most hits filed as activators | actives 2.4% (n = 320,000) | AID 485313, 2010; further: % of control where 0% means no effect; nearly all actives have a fitted effect of over 60% in size
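Luminescence read-out of NPC1 promoter-driven luciferase in stably transfected Huh7 cells; compounds delivered in DMSO and left 24 h at 37C, 5% CO2, qHTS titration format.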
ELG1 DNA repair: qHTS screen for small molecules that inhibit ELG1-dependent DNA repair in human embryonic kidney (HEK293T) cells expressing luciferase-tagged ELG1; HEK293T ELG1-luciferase reporter, luminescence, 16 h; DNA damage induced by 5-fluorouridine; Potency, µM (doses to about 46.1 µM), inactives show at the highest dose activity change, negative = inhibition, most hits filed as inhibitors; actives 2.3% (n = 330,000); further: on the % scale 0 is the no-effect control and ±100 the full control effect; nearly all actives have a fitted effect of over 55% in size
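DMSO vehicle served as the neutral condition. Each well held 2,000 cells given 5-fluorouridine plus compound; after 16 hr at 37 °C/5% CO2, ONE-Glo was added and luciferase measured 30 min later.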
SMN2 splice up: qHTS Assay for Enhancers of SMN2 Splice Variant Expression | HEK293 SMN2-luciferase splicing reporter, luminescence, 30-36 h | Potency, µM (series often up to 46.1 µM), inactives show top-dose activity change, positive = activation, hits mostly activators | actives 2.8% (n = 210,000) | AID 1458, 2008; further: % of control where 0% means no effect; nearly all actives have a fitted effect of over 55% in size
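HEK293 cells carry an SMN2 […]–luciferase reporter in which exon 7 inclusion puts luciferase in frame. Cells were plated 10-12 h before compound addition, then incubated 30-36 h at 37C. ONE-Glo luminescence was read; sodium butyrate at 4.5 mM final served as control.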
Active calls of the source: *; ? = inconclusive; · = not tested or not shown; [ ] = dose if it differs, or a comment. The call rests on the fitted dose curve; in most records, active means well fitted curve in the direction sought with a large enough effect; inconclusive means small, poorly fitted or top-dose-only effect, or another doubt; inactive means no such curve, though single readings can be large; an effect the other way counts as inactive or inconclusive. Potency means the concentration at half of the fitted maximal effect.

SMILES	Rab9 promoter act	ELG1 genotoxic	FLuc modulator	NPC1 prom act	ELG1 DNA repair	SMN2 splice up
CCN(CC)C(=O)c1ccc(-c2nnc(Nc3cccc(O)c3)c3ccccc23)cc1	-2%	-15%	-15%	6%	?	·
COCCn1c(=O)c(-c2cccc(C#N)c2)nc2cnc(N3CCNCC3)nc21	·	·	·	·	·	-48%
O=C(c1ccccc1)N1N=C(c2ccccc2)CC1(O)C(F)(F)F (configuration not stated)	-3%	0%	2%	1%	0%	·
CC1CCc2sc(C(=O)NNC(=S)NCC3CCCO3)cc2C1 (configuration not stated)	20%	8%	-16%	-2%	16%	·
Cc1ccc(C2=CSC3=NNC4(CCCCC4)NN23)cc1	4.5µM*	15%	11µM*	-14%	-1%	-17%
Cc1cc(C(=O)NCc2ccco2)c2ccccc2n1	-6%	-3%	-1%	-5%	-8%	27%
CCCN1C(C(=O)c2ccccc2)=C(OC(=O)COc2ccc(C)cc2)c2ccccc2S1(=O)=O	·	·	-14%	·	·	10%
CN1CCN(Cc2nc3ccccc3c(=O)n2Cc2nc(-c3ccc4ccccc4c3)cs2)CC1	-8%	-10%	-1%	-3%	13µM*	-104%
CC(=O)c1cccc(OCc2cc(C(=O)N3CC4C[C@@H]5CC3C[C@H](C4)C5)no2)c1	-4%	5%	?	-4%	6%	·
CC(C)c1ccc(/C=N/NC(=O)c2ccccc2Cl)cc1	1%	?	24µM*	-17%	?	·
CCn1c(SCCOc2ccc(Cl)cc2)nnc1-c1cccs1	0%	-13%	-2%	-2%	-2%	-23%
CCCCC(=O)NCCc1c(Cc2ccccc2)[nH]c2ccccc12	·	·	·	·	·	-24%
Cc1cc(OCC(=O)N(C)Cc2ccccc2)ccc1Cl	4.5µM*	14%	15µM*	?	?	·
COc1ccc(CCn2c(O)cc3nn(-c4nc5ccccc5s4)c(=O)c-3c2C)cc1	?	14%	9.5µM*	2.8µM*	?	·
Cc1ccc(NC(=O)Nc2ncnc3nc[nH]c23)cc1	2.8µM*	?	12µM*	3.5µM*	?	·
Cc1ccc2c(c1)C(c1ccccc1)N(C(=O)c1ccccc1)CC(=O)N2 (configuration not stated)	1%	-4%	-1%	1%	-9%	·
Fc1ccccc1CSc1nnc(-c2cccs2)o1	1.8µM*	8.2µM*	5.4µM*	1.8µM*	?	13µM*
CN1CCN(c2ccc(NC(=O)c3cccs3)cc2)CC1	0.56µM*	?	12µM*	3.2µM*	?	11µM*
O=C(c1cc(-c2ccccc2O)on1)N1CCOCC1	?	13µM*	12µM*	?	?	·
Nn1c(Cc2ccccc2)nc2sc3c(c2c1=O)CCC3	1%	-7%	0%	-3%	?	·
Cc1ccc(-c2c(CN3CCN(c4cc(Cl)ccc4C)CC3)csc2C)cc1	·	·	-4%	·	·	·
CC(C)Oc1ccc(C(=O)N(Cc2ccco2)c2ccccn2)cc1	·	·	-7%	·	·	·
c1ccc(-c2nnn(CCN3CCCCC3)n2)cc1	·	·	·	·	·	-11%[9.22 µM]
COc1cccc([C@@H]2Oc3ccc(Br)cc3C(=O)[C@H]2OC(=O)NCCOc2ccccc2)c1	·	·	·	·	·	3%
CCOC(=O)c1c(NC(C)=O)c2c3c(sc2n1Cc1ccc(Cl)cc1)CCCC3	·	·	-2%	·	·	5%
CSc1ccccc1-c1nnc(-c2ccccc2)o1	3.2µM*	?	3.4µM*	20%	?	11µM*
